Bioassay records deposited in PubChem BioAssay by National Center for Advancing Translational Sciences (NCATS).
Gal4-VP16 FLuc: VP16 counterscreen qHTS for inhibitors of ROR gamma transcriptional activity; Drosophila S2 Gal4-VP16 UAS-luciferase, luminescence, 20 h; Potency, µM (titrated, usually from 53.6 µM), inactives show at the top dose activity, negative = inhibition, actives largely listed as inhibitors; 310,000 compounds, 3.5% hits; AID 2546, 2010;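 note: Gal4-VP16 expression switched on by copper sulfate through the metallothionein promoter; potency is the fitted concentration of half-maximal effect; % is set by controls: 0 for no effect and ±100 for the full control effect; nearly all actives have a fitted effect of over 50% in size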
RORg inh: qHTS for inhibitors of ROR gamma transcriptional activity | Drosophila S2 Gal4-RORgamma UAS-luciferase reporter, 20 h | Nuclear receptor ROR-gamma (Mus musculus), P51450 | 310,000 compounds, 5.4% hits | Potency, µM (titrated, usually from 53.6 µM), without a hit: top-dose activity change, negative = inhibition, hits mostly inhibitors; note: potency is the fitted concentration of half-maximal effect; % is set by controls: 0 for no effect and ±100 for the full control effect; nearly all actives have a fitted effect of over 60% in size
Target sequence (P51450 whole entry, looked up, the tested form may be a part): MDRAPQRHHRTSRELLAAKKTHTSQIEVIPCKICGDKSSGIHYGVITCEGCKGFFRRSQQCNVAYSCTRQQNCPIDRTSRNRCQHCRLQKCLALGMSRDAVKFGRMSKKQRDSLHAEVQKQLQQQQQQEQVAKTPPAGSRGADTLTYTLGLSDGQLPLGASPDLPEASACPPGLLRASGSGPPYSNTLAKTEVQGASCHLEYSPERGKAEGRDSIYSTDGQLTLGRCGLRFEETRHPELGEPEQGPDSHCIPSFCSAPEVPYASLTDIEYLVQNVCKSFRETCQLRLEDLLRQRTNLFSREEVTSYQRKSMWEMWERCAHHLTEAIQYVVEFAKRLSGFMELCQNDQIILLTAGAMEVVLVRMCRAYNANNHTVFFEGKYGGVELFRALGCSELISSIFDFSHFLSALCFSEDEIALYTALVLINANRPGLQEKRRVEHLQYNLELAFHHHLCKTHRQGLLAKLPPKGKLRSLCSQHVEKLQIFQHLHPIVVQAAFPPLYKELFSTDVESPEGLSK
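Read-out: Photinus luciferase luminescence; inhibitors lower reporter signal. Insect Schneider cells with Gal4-ROR gamma fusion under metallothionein promoter, UAS reporter; 700 uM final copper sulfate induction, 20 hr, ambient temperature.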
SW480 rereplic: A quantitative high throughput screen for small molecules that induce DNA re-replication in SW480 colon adenocarcinoma cells | SW480 DNA re-replication, Hoechst DNA content imaging, 48 h | Potency, µM (doses to about 46.1 µM), inactives show at the highest dose re-replication activation, hits mostly activators | 340,000 compounds, 1.8% hits | AID 624297, 2012; note: potency is the fitted concentration of half-maximal effect; % of control where 0% means no effect; nearly all actives have a fitted effect of over 55% in size
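Quantitative HTS format with DMSO vehicle controls; 48 hr drug incubation at 37 C, then 40 min Hoechst staining and scanning imager measurement at 405 nm excitation.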
MCF10A rerep: A quantitative high throughput screen for small molecules that induce DNA re-replication in MCF 10a normal breast cells; Potency, µM (highest dose often 46.1 µM), for the others: at the top dose activity, positive = re-replication, hits mostly activators; MCF 10A DNA re-replication, Hoechst nuclear intensity, 48 h; 350,000 compounds, 2.9% hits; AID 624296, 2012; note: potency is the fitted concentration of half-maximal effect; % of control where 0% means no effect; nearly all actives have a fitted effect of over 50% in size
IL-1B inflam inh: qHTS for Inhibitors of Inflammasome Signaling: IL-1-beta AlphaLISA Primary Screen; THP-1 LPS/ATP IL-1B secretion, AlphaLISA, 16 h; stronger effect = lower value; activity change, % at 57.5 µM; 360,000 compounds, 4.7% hits; AID 743279, 2014; in the data active = activity change below about -50%; inconclusive = mostly about -30% to -49%; note: % is set by controls: 0 for no effect and ±100 for the full control effect
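Secreted IL-1B measured by AlphaLISA bead assay after 16 h compound exposure of THP-1 cells; compounds (final up to 57.5 uM) added 1 h before LPS (250 ng/mL) and ATP (1.25 mM) stimulation; lower signal means less secretion.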
Starred values were filed as active, the others as inactive; i = inactive; ? = inconclusive; . = not tested or not shown; [ ] = dose if it differs, or a comment. Hits are enriched below; roughly 11% of the tested compounds scored in any of these assays. Unless noted, calls come from the whole dose curve; as a rule, active = well fitted curve in the direction sought with a large enough effect; inconclusive = small, poorly fitted or top-dose-only effect, or another doubt; inactive = no such curve, though single readings can be large; an effect the other way counts as inactive or inconclusive.

SMILES	Gal4-VP16 FLuc	RORg inh	SW480 rereplic	MCF10A rerep	IL-1B inflam inh
CCN1C(=O)[C@H]2[C@@H](c3ccc(-c4ccc(F)cc4)cc3)N[C@@](CC(C)C)(C(=O)OC)[C@H]2C1=O	.	.	-2%	-15%	-66*
CC(C)c1cccc(C2=CC(=O)C[C@H](c3ccc4c(c3)OCO4)C2)c1	.	.	23%	?	-9
Cn1c(C(=O)N2CCc3ccccc3C2)cc2oc3ccccc3c21	-3%	?	9%	?	?
O=C1c2ccccc2C(=O)N1CCSc1ncn[nH]1	-11%	5%	2%[9.22 µM]	-6%	-24
COCCCNC(=S)N1CCCN(c2nc3c(C)c(C)ccc3cc2C#N)CC1	-8%	-12%	6%	-4%	3
O=C(Nc1cccc(N2C(=O)C3C4C=CC(C4)C3C2=O)c1)c1cccs1 (configuration not stated)	0%	-21%	-4%	0.82µM*	17
CCOC(=O)[C@]12CCC=C1N(Cc1cccc3ccccc13)C(=O)[C@H](CC(=O)NCCCN1CCCC1=O)C2	.	.	.	.	-5
Cc1cccc(NC(=O)CNC(=O)CSc2ncccn2)c1C	.	.	-8%	2%	-11
Cc1ccc(NC(=S)N/N=C2/CCCCc3ccccc32)cc1	-24%	3.5µM*	-14%	?	0
Cc1nn(CC(=O)NNC(=O)c2cccc(Br)c2)c(C)c1[N+](=O)[O-]	1%	-8%	4%	6%	2
S=c1[nH]nc(-c2ccc(Br)cc2)n1-c1ccc(Br)cc1	?	11µM*	7%	0%	27
CC1(C(=O)NCc2ccccn2)CCN1C(=O)Cc1ccc(Cl)cc1Cl (configuration not stated)	.	.	.	.	30
CC1(C(=O)NS(=O)(=O)C2CC2)CCN(C(=O)CSc2ccccc2)C1 (configuration not stated)	.	.	.	.	13
COc1ccc2c(c1)C(=O)[C@H](OC(=O)NCc1ccco1)[C@@H](c1ccc(OC)c(Br)c1)O2	7%	-5%	.	.	.
COc1ccc(CCn2c(-c3ccc(C(C)(C)C)cc3)n[nH]c2=S)cc1OC	-18%	3.2µM*	21%	1%[9.22 µM]	45
CC(Cc1cccs1)NC(=S)Nc1ccc(F)cc1 (configuration not stated)	16µM*	3.2µM*	-1%	20%	-1
CC(=O)NC(=S)Nc1cccc2c(C)cc(C)nc12	11µM*	1.6µM*	13%	0%	27
COc1ccc2nc(C)cc(SCC(=O)N/N=C/c3ccccc3)c2c1	10%	-5%[10 µM]	-6%	3%	-98*
O=C(Nc1ccnn1C1CCN(C(=O)c2cc(Cl)ccc2F)CC1)C1CCOC1 (configuration not stated)	2%	29%	-8%	1%	22
O=C(Cc1ccc(Cl)cc1)NN1C(=O)c2ccccc2C1=O	3%	-6%	-3%	0%	6
COC(=O)c1cn(CCC#N)nc1-c1ccc2ccccc2c1	8%	1%	25%	0%	-51*
Cc1cccc(Cc2cnc(NC(=O)C3=NCCN3)s2)c1	7.9µM*	3.5µM*	3%	16%	3
Cc1c(C(=O)NCc2cccs2)sc(=O)n1Cc1ccc(S(=O)(=O)N(C)C)cc1	.	.	.	.	-20
CC1C/C(=N\NC(=S)NCc2ccccc2)CC(C)(C)C1 (configuration not stated)	2.8µM*	1.3µM*	-1%	2%	22
Cc1ccccc1NCc1ccc(O)c2ncccc12	11µM*	11µM*	3%	?	45
SMILES	Gal4-VP16 FLuc	RORg inh	SW480 rereplic	MCF10A rerep	IL-1B inflam inh
Cc1ccc(C(=O)OCC(=O)NC(C)c2ccccc2)s1 (configuration not stated)	.	.	-4%	-40%	-12
CCOC(=O)C1CCCN(C(=O)Cn2sc3nc(C)cc(C)c3c2=O)C1 (configuration not stated)	1.8µM*	?	?	?	-4
CCN(CC)c1ccc(Nc2cc3n(c(=O)n2)CCc2cc(OC)c(OC)cc2-3)cc1	4%	-12%	?	?	-95*
CCC(=O)Nc1cccc(NC(=S)NC(=O)c2ccccc2)c1	-2%	4%	-1%	-2%	i
Cc1ccc(CNC(=O)CCC(=O)Nc2nnc(C(C)C)s2)cc1	0%	1%	?	-1%	0
COc1ccc(C2CC(=O)c3cnc(NC(=O)c4ccccc4)nc3C2)c(OC)c1 (configuration not stated)	0%	11%	?	21µM*	0
CCOC(=O)N1CCN(C(=O)c2cc3c(-c4cccc(OC)c4)nn(C)c3s2)CC1	-7%	?	23%	15%	-67*
O=C(C1=C(O)C(=O)N(c2nc3ccc(Cl)cc3s2)C1c1ccco1)c1ccco1 (configuration not stated)	.	.	-1%	13µM*	63
O=C(COCc1ccccc1)N[C@@H]1c2ccccc2CC[C@@H]1OCc1ccccc1	.	.	3%	?	-51*
C=CCNS(=O)(=O)c1cc2c3c(c1)CCN3C(=O)CC2	-3%	-17%	-2%	7%	8
COc1cc2c(cc1OC)C1CCc3cc4c(cc3C1N=C2)OCO4 (configuration not stated)	.	.	.	.	-20
CCc1ccc(NC(=O)c2nc(S(=O)(=O)Cc3ccccc3)ncc2Cl)cc1	3.2µM*	0.28µM*	.	.	.
O=c1oc2ccccc2c(O)c1C=NCc1ccccn1	1µM*	0.56µM*	-2%	?	20
O=C(c1ccccc1)c1ccc(N2CCOCC2)cc1	.	.	-4%	3%	10
Oc1ccccc1N1CCN(C(c2ccccc2)c2ccccc2)CC1	19%	-6%	-17%	?	?
COc1ccc(CSCC(=O)N/N=C/c2ccccc2O)cc1	3.2µM*	0.71µM*	?	?	115
C=CCn1c(=O)/c(=C/c2ccc(Cl)cc2)s/c1=C(/C#N)c1nnc2n1CCCCC2	-10%	-14%	-12%	-3%	-72*
Cc1ccc(N/N=C(/Sc2nnnn2-c2ccccc2)C(=O)c2ccccc2)cc1	?	10µM*	-4%	?	-10
